Activity calls are given as the source filed them. Rule for the calls: active = hit-call score of the fitted dose curve at least 0.9, where 1 is the maximum; inactive = score below 0.9.
Assay: ATG_M_32_CIS: Attagene CIS-FACTORIAL HepG2 Assay for M32 Transcription Factor (Internal Marker) (AID 2282949);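 note: background control marker of the multiplexed CIS panel rather than a real target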
Conditions: HepG2 Attagene cis-factorial M32 reporter, mRNA; actives raise or lower the signal
Outline: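 Following 24 h chemical exposure of HepG2 cells transiently expressing cis-promoter reporter constructs, reporter transcript levels were determined by RT-PCR with fluorescent labelling and capillary electrophoresis, then fitted bidirectionally against DMSO.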

outcome, inactive:
CC1=CC(=O)c2ccccc2C1=O
CC(C)(C)C1CCCCC1O (configuration not stated)
CC(C)CCOCCC(C)C
CCCCCCCCCCCCCC[n+]1ccccc1
CCCCCCCC(OC)OC
O=CC(F)(F)C(F)(F)C(F)(F)C(F)F
CCCCCCCCCCCCCCC
O=C1OC(=O)C(F)(F)C1(F)F
COCN(COC)c1nc(N(COC)COC)nc(N(COC)COC)n1
CC(=O)Nc1ccc(S(N)(=O)=O)cc1
CCCCCCCCCCCC(=O)NCCCN(C)C
C=CC(C)(CCC=C(C)C)OC(C)=O (configuration not stated)
O=C(OC(=O)C(F)(F)C(F)(F)F)C(F)(F)C(F)(F)F
C[N+](C)(CCCNS(=O)(=O)CCC(F)(F)C(F)(F)C(F)(F)C(F)(F)C(F)(F)C(F)(F)F)CC(=O)[O-]
CCOC(=O)CN[C@@H](C(=O)N1CC[C@H]1C(=O)NCc1ccc(/C(N)=N/O)cc1)C1CCCCC1
CC(O)COc1ccccc1 (configuration not stated)
CCC(C)c1ccccc1O (configuration not stated)
C/C=C/C(=O)C1=C(C)CCCC1(C)C
O=C(NCc1ncc(C(F)(F)F)cc1Cl)c1c(Cl)cccc1Cl
CCCCCC(C)OC(=O)COc1ccc(Cl)c2cccnc12 (configuration not stated)
O=S(=O)(O)C(F)(F)C(F)(F)C(F)(F)C(F)(F)C(F)(F)C(F)(F)C(F)(F)C(F)(F)C(F)(F)C(F)(F)F
c1cc2cccc3c4cccc5cccc(c(c1)c23)c54
CCCCC(CC)C(=O)OCCOCCOCCOCCOC(=O)C(CC)CCCC (configuration not stated)
CCCCCCCCCCCCOC(=O)c1cc(O)c(O)c(O)c1
CCOC(C)=O
Cc1ccccc1OCC(=O)O
NCc1cccc(CN)c1
CC(C)(C)c1ccc(CCC=O)cc1
CC(=O)CC(C)C
NNc1nc(-c2ccc([N+](=O)[O-])cc2)cs1
OCC(F)(F)C(F)(F)C(F)(F)C(F)(F)C(F)(F)C(F)(F)C(F)(F)C(F)(F)C(F)(F)C(F)(F)C(F)(F)F
COC(=O)C(F)(F)C(F)(F)C(F)(F)F
CCOC=O
CCCCCCCCCCCC[N+](C)(C)CCCCCCCCCCCC
CCCCCCCCCC=CCC1CC(=O)OC1=O (configuration not stated)
FC(F)(F)C(F)(F)C(F)(F)Br
Oc1cccc2c(O)cccc12
